Inconclusive results are not listed. Active and inactive are the calls of the source. Unless noted, calls follow the shape of the dose curve; as a rule, active = well fitted curve in the direction sought with a large enough effect; inconclusive = small, poorly fitted or top-dose-only effect, or another doubt; inactive = no such curve, though single readings can be large; an effect the other way counts as inactive or inconclusive.

Data on six compounds can be found in PubChem BioAssay (NCATS).

In assay [1] the target is Cytochrome P450 1A2 (Homo sapiens) (UniProt P05177). Put plainly: p450-cyp1a2 (AID 410; calls by dose curve; also: potency is read from the fitted curve at half-maximal effect). In a few lines:
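Read-out is luminescence from luciferin produced by CYP1A2 demethylation of Luciferin-ME (100uM, at Km). Detection reagent stopped the 60 min NADPH-dependent reaction; signals were normalized to 57 uM furafylline.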

Assay [2] in a line: NFAT Signaling Pathway (AID 444; active = well fitted curve in either direction with a large enough effect, not every such curve was filed as active;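 also: carbachol stimulus at about its EC50 of 1 µM final; % is scaled to controls: 0 for no effect and ±100 for the full control effect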). To be noted: Jurkat NFAT-bla M1, carbachol, beta-lactamase ratio, 5 h; at 7.69 µM (top of the series) unless noted. In a few lines: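 Jurkat cells with NFAT-driven β-lactamase reporter and co-expressed M1 receptor, stimulated with carbachol (final 1 uM, ~EC50), compound titration, 5 h at 37 °C. CCF4 loaded 1 h at RT; 460/530 nm ratio gave %activity and AC50.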

Assay [3] can be described thus: Stat Signaling Pathway (AID 446; active = well fitted curve in either direction with a large enough effect, not every such curve was filed as active;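 also: ME-180 cervical cancer cells given 40 pM IL-6 alongside compound; SIE-controlled beta-lactamase reporter measured as 460/530 nm FRET emission ratio; % is scaled to controls: 0 for no effect and ±100 for the full control effect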). To be noted: ME-180 SIE beta-lactamase reporter, IL-6 stimulated, 5 h; at 7.69 µM (top of the series) unless noted. In a few lines: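 Compound effects on IL-6-induced STAT reporter activity were measured in ME-180 cells. After overnight culture, cells were co-treated with 40 pM IL-6 for 5 hrs before beta-lactamase substrate loading at room temperature.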

Assay [4] deals with Glucocorticoid receptor (Homo sapiens) (UniProt P04150). Put plainly: GR-GFP Redistribution (AID 450;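 active = compounds whose dose series gives a full or clear partial fitted curve of increased nuclear translocation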; also: potency is read from the fitted curve at half-maximal effect). To be noted: U2OS GR-GFP nuclear translocation, laser cytometry, 2 h.
Assay [5] shares this target. Put plainly: GR-EFC Redistribution (AID 451; calls by dose curve; also: potency is read from the fitted curve at half-maximal effect). The conditions noted are these: CHO-K1 GR-EFC translocation, beta-gal luminescence, 2 h. Summed up: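 CHO-K1 cells expressing nuclear EA and GR-ED fragments of b-gal; compounds titrated up to 46 uM final, 2 h at 37 C. GR nuclear translocation read as complemented b-gal luminescence after 1 h RT detection.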
Assay [6] deals with Mitogen-activated protein kinase 10 (Mus musculus) (UniProt Q61831). Put plainly: JNK3 AlphaScreen Assay (AID 530; active = well fitted curve in either direction with a large enough effect, not every such curve was filed as active;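 also: kinase came from lysate of stimulated human HepG2 cells; signal reports phosphorylation of biotinylated GST-cJun 1-79 at Ser73 with 10 µM ATP; % is scaled to controls: 0 for no effect and ±100 for the full control effect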). Summed up:
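HepG2 lysate (IL-1b/TNFa pre-activated) + biotin-GST-cJun 1-79 + anti-pSer73 cJun; cpd titration, 15 min RT; ATP 10 uM start; Tris pH 7.6, MgCl2, DTT, vanadate; beads in EDTA buffer; AlphaScreen.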
Background: Bead proximity is the source of the signal in Alpha formats.

Assay [7] deals with Cytochrome P450 3A4 (Homo sapiens) (UniProt P08684). Put plainly: qHTS Assay for Activators of Cytochrome P450 3A4 (AID 885). Also: nearly all actives have a fitted effect of over 65% in size. Summed up: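 CYP3A4 activity: Luciferin-PPXE O-dealkylation, 25uM substrate, 200mM KPO4, RT throughout. Read-out is luciferase luminescence; higher values reflect activation.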
Background: In qHTS, concentration-response curves come from the screen itself.

Assay [8] can be described thus: qHTS Assay for Lipid Storage Modulators (AID 1519; calls by dose curve). To be noted: Drosophila S3 cells, BODIPY lipid droplet/cell ratio, laser cytometry, cells loaded with oleic acid; for activity change, negative = inhibition: at 57.5 µM (top of the series). Summed up:
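Cells seeded at 5,000 per well were treated with compounds over a concentration series and loaded with oleic acid (400 uM, as added). Lipid droplet fluorescence (488 nm excitation, 500-530 nm channel) was read by laser-scanning cytometry and normalized to 20 uM Triacsin C.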

The target of assay [9] is Dual specificity protein kinase CLK4 (Homo sapiens) (UniProt Q9HAZ1). Put plainly: qHTS Assay for Inhibitors of CDC-like Kinase 4 (Kinase-Glo Assay) (AID 1770). Also: nearly all actives have a fitted effect of over 65% in size. Also: potency is read from the fitted curve at half-maximal effect. In a few lines: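 Luminescent ATP-depletion read-out (Kinase-Glo) after 4.5 h room-temperature reaction of Clk4 (25 nM final) with RS peptide (100 uM) and ATP (1 uM), pH 7.5 Tris buffer with MgCl2 and DTT.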
The target is the same in assay [10]. Put plainly: qHTS Assay for Inhibitors of CDC-like Kinase 4 (ADP-Glo Assay) (AID 1771). Also: potency is read from the fitted curve at half-maximal effect; nearly all actives have a fitted effect of over 70% in size. Summed up:
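In this ADP-Glo format, 1 uM ATP and 100 uM RS peptide served as substrates for 25 nM Clk4 in Mg2+/EGTA/DTT/Triton buffer; reactions ran 1 hr at room temperature before luminescent ADP quantification.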

The target is the same in assay [11]. Put plainly: qHTS Assay for Inhibitors of CDC-like Kinase 4 (ADP-FP Assay) (AID 1795). Also: nearly all actives have a fitted effect of over 60% in size. Also: potency is read from the fitted curve at half-maximal effect. Summed up: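 Kinase activity was measured as ADP production using Transcreener orange tracer (4 nM) and ADP antibody (1 ug/mL) fluorescence polarization, with ADP calculated from a calibration curve. The 1 h reaction contained 6.25 nM Clk4, 1 uM ATP and 100 uM RS peptide at pH 7.5 with Mg2+.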

For assay [12], the target named is Ubiquitin carboxyl-terminal hydrolase 1 (Homo sapiens) (UniProt O94782). Put plainly: Inhibitors of USP1/UAF1: Pilot qHTS (AID 504865).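 Also: rhodamine fluorescence freed from ubiquitin-rhodamine substrate followed over time; top concentration of the series differs between compounds; % is scaled to controls: 0 for no effect and ±100 for the full control effect; nearly all actives have a fitted effect of over 35% in size.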 In a few lines:
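Deubiquitinase activity followed as kinetic rhodamine fluorescence release from 150 nM Ub-Rho. 1 nM USP1/UAF1 with compound, after 15 min room-temperature preincubation, in HEPES pH 7.8 buffer containing TCEP, EDTA, BSA and Tween-20.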

The target of assay [13] is Lysosomal acid glucosylceramidase (Homo sapiens) (UniProt P04062). Put plainly: Glucocerebrosidase-p2 (AID 348; in the data active = potency below about 10 µM; also: potency is read from the fitted curve at half-maximal effect). The conditions noted are these: purified GBA, blue fluorogenic substrate, 40 min. In a few lines:
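Normal human glucocerebrosidase (0.2 nM) with blue fluorogenic substrate (80 uM final) in citrate/phosphate pH 5.9 with 10mM sodium taurocholate, 0.01% tween-20; 40 min RT, NaOH/glycine stop; fluorescence Ex 365/Em 440; AC50 from a titration from 0.6 nM upwards.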

Assay [14] deals with 3',5'-cyclic-AMP phosphodiesterase 4B (Homo sapiens) (UniProt Q07343). Put plainly: qHTS Assay for Inhibitors of PDE-IV (AID 607; active = well fitted activation curve with a large enough effect in the main read-out, with a control signal flat, not every such curve was filed as active; also: % of control where 0% means no effect). In a few lines:
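ACTOne HEK293 cells carry a modified cAMP-gated CNG channel and express endogenous PDE4; plated 1000 cells/well, compounds up to 22.9 uM final. Membrane-potential dye fluorescence (ex 535/em 590) was read; parental cells received 10 uM forskolin + 100 uM RO 20-1724.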

Assay [15] is described as follows: qHTS Assay for Identification of Small Molecule Agonists for Hypoxia Response Element Signaling Pathway (AID 914; active = well fitted activation curve with a large enough effect in the signal ratio, with a control signal flat, not every such curve was filed as active; the % refers to the signal ratio; also: potency is read from the fitted curve at half-maximal effect). To be noted: ME-180 HRE-bla reporter, beta-lactamase ratio, CoCl2, 17 h; activation: stronger effect = higher value. In a few lines:
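Cells were plated overnight, pin-dosed with compound in a titration series, co-stimulated with EC50 CoCl2 and incubated 17 hours at 37 degrees Celsius. CCF4 substrate was then loaded, and AC50 values came from the 460nm/530nm ratio.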

Assay [16] in a line: AP1 Signaling Pathway (AID 357; active = well fitted curve in either direction with a large enough effect, not every such curve was filed as active;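 also: ME-180 reporter cells stimulated with EGF at its EC50 level; % is scaled to controls: 0 for no effect and ±100 for the full control effect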). To be noted: ME-180 (cervical carcinoma) AP-1-bla reporter, EGF-induced, beta-lactamase ratio, 5 h; at 7.69 µM (top of the series) unless noted. Summed up: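 Titration-series screen for positive or negative modulators of EC50 EGF-induced signaling in ME-180 cells carrying an AP-1-driven beta-lactamase reporter. After 5 hours at 37 degrees Celsius, CCF4 460nm/530nm emission ratio gave %Activity; AC50 values derived.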

In assay [17] the target is Cytochrome P450 3A4 (Homo sapiens) (UniProt P08684). Put plainly: qHTS Assay for Inhibitors and Substrates of Cytochrome P450 3A4 (AID 884). Also: potency is read from the fitted curve at half-maximal effect; nearly all actives have a fitted effect of over 50% in size. Summed up:
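Luminescent readout of luciferin produced by CYP3A4 (20 nM) dealkylation of Luciferin-PPXE, 25 uM (its KM). NADPH-driven reaction ran 60 min at RT after 10 min compound preincubation; data scaled to 57 uM ketoconazole as 100% inhibition.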

In assay [18] the target is Cytochrome P450 2C19 (Homo sapiens) (UniProt P33261). Put plainly: qHTS Assay for Inhibitors and Substrates of Cytochrome P450 2C19 (AID 899). Also: potency is read from the fitted curve at half-maximal effect; nearly all actives have a fitted effect of over 60% in size. Summed up:
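Signal comes from luciferase acting on luciferin released by CYP2C19-mediated hydroxylation of Luciferin-H EGE, 10uM (KM). Assay mix: 5nM enzyme, 50mM KPO4; 60 min at 37C with NADPH regeneration. Data normalized against 57uM ketoconazole.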

Where [19] appears, read: measured here: cell count channel max response.
The mark [20] stands for this setting: measured here: lipid channel max response.

Chain of Lysosomal acid glucosylceramidase (Homo sapiens) (P04062 whole entry, looked up): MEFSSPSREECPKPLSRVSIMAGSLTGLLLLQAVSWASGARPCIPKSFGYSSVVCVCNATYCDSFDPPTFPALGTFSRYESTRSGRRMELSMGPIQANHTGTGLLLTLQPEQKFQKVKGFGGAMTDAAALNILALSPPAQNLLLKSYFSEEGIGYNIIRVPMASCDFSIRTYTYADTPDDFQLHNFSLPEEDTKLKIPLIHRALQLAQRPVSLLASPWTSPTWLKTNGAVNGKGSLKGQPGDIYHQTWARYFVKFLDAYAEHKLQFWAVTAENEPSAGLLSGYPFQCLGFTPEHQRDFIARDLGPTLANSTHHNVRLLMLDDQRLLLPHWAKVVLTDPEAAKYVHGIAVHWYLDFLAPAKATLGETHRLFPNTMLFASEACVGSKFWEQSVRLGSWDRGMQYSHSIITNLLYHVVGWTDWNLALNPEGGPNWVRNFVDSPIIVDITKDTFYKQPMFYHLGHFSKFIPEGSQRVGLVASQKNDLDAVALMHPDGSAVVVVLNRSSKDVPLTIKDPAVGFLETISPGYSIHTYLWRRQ
Chain of 3',5'-cyclic-AMP phosphodiesterase 4B (Homo sapiens) (Q07343 whole entry, looked up): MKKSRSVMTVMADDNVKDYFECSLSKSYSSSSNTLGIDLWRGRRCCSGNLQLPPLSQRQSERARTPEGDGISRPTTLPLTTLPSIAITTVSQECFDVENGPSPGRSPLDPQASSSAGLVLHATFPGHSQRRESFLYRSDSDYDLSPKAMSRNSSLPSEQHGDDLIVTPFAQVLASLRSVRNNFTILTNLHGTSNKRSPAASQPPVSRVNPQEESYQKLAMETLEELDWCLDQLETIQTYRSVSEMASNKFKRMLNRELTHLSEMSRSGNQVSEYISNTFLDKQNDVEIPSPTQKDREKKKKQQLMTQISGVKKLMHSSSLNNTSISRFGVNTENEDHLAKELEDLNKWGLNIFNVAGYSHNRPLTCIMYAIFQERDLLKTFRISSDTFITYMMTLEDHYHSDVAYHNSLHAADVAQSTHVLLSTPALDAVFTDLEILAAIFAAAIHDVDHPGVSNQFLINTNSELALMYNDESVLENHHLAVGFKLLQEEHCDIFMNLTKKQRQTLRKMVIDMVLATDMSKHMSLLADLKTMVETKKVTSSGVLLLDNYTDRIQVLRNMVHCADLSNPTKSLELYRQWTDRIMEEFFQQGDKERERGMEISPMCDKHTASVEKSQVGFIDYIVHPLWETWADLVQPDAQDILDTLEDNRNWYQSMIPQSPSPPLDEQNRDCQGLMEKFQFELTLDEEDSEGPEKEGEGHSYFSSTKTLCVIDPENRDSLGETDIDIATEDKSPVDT
Chain of Cytochrome P450 1A2 (Homo sapiens) (P05177 whole entry, looked up): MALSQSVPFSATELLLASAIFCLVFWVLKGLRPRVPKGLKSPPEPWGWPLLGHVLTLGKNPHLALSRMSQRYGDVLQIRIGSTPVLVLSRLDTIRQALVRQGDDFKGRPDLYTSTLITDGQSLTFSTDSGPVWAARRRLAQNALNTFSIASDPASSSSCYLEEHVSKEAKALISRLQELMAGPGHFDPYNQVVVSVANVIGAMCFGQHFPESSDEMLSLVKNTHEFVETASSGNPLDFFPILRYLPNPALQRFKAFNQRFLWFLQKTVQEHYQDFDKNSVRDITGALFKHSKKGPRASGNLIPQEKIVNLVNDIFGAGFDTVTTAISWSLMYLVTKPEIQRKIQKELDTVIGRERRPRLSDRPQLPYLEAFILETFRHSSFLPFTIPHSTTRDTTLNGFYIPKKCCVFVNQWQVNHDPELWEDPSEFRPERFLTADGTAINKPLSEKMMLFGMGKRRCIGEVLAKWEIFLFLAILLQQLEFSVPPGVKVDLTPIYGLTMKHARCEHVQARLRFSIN
Chain of Ubiquitin carboxyl-terminal hydrolase 1 (Homo sapiens) (O94782 whole entry, looked up): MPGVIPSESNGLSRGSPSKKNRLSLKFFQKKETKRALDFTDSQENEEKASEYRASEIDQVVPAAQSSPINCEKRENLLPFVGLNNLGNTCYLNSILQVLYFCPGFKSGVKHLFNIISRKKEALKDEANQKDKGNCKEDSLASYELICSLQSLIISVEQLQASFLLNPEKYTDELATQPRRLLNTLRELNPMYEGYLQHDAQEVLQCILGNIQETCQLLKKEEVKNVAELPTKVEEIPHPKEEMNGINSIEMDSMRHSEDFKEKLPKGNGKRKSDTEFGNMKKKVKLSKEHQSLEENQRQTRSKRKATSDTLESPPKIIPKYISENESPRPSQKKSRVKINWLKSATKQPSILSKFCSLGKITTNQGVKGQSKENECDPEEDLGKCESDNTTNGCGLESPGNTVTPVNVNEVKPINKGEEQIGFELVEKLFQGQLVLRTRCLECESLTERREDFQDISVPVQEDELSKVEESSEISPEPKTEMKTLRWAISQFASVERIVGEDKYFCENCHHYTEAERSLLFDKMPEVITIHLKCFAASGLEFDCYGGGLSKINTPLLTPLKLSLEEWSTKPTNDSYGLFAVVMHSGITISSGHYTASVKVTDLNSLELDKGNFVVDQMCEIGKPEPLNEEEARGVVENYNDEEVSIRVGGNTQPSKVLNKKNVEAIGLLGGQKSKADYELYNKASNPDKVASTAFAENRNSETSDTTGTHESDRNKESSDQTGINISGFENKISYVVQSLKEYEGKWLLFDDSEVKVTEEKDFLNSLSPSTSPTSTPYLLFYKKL
Chain of Cytochrome P450 3A4 (Homo sapiens) (P08684 whole entry, looked up): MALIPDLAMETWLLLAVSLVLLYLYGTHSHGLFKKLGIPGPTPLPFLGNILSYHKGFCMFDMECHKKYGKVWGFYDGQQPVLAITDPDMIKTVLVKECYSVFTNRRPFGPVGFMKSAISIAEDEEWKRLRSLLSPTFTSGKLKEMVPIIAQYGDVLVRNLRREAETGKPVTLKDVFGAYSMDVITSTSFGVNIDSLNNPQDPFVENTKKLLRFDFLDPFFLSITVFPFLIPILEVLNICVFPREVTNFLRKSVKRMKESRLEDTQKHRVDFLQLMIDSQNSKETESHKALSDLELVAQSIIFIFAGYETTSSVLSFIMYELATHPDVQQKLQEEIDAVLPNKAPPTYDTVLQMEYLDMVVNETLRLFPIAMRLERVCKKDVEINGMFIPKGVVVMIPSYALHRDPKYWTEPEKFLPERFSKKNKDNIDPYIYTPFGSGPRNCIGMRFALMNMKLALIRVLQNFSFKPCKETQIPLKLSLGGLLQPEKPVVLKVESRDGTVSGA
Chain of Glucocorticoid receptor (Homo sapiens) (P04150 whole entry, looked up, the tested form may be a part): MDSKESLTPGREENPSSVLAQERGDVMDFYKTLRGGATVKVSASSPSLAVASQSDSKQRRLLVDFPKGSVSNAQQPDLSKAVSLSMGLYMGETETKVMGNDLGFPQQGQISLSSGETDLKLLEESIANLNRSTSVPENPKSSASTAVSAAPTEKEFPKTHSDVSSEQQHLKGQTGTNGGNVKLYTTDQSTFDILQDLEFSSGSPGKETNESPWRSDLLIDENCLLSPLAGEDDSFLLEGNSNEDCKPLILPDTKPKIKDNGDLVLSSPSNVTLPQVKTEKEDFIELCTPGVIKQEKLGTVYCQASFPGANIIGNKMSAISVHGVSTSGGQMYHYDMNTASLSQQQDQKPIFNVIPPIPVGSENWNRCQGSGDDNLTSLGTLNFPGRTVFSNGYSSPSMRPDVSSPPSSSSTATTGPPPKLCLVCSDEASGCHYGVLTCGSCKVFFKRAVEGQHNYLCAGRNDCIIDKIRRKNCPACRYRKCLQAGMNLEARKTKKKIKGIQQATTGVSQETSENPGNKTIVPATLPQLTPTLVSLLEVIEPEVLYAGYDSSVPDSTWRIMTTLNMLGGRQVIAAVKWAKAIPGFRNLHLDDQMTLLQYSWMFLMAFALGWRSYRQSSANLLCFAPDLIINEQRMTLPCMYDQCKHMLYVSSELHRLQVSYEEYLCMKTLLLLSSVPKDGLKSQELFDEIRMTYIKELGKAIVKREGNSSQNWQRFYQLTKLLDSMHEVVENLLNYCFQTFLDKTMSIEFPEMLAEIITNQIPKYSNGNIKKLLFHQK
Chain of Dual specificity protein kinase CLK4 (Homo sapiens) (Q9HAZ1 whole entry, looked up): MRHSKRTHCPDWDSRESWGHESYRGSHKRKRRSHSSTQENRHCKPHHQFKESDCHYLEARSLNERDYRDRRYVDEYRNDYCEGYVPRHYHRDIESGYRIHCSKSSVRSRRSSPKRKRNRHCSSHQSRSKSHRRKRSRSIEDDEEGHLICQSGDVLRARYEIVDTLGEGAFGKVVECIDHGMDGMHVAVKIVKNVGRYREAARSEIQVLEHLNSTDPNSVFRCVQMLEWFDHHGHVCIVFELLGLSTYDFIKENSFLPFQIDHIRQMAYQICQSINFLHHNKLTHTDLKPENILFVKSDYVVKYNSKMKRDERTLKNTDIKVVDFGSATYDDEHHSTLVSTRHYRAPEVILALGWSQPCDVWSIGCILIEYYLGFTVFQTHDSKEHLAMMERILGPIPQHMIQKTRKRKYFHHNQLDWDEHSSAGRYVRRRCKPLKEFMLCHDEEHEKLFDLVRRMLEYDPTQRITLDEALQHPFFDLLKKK
Chain of Cytochrome P450 2C19 (Homo sapiens) (P33261 whole entry, looked up): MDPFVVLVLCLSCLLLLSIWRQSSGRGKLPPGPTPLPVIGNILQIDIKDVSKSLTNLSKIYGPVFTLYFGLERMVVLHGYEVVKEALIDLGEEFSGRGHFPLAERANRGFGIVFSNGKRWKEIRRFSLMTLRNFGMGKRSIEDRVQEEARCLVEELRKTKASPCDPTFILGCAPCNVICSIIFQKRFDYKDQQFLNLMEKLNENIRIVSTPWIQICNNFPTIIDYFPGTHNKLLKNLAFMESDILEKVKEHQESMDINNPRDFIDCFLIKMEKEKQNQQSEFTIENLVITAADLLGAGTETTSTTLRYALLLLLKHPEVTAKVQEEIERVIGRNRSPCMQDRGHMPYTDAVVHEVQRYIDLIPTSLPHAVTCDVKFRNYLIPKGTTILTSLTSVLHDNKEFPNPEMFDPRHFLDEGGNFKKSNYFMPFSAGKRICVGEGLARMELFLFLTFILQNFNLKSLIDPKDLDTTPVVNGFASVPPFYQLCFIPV

For `COc1ccccc1CNc1ncnc2ccc(-c3ccoc3)cc12`, the Potency in assay [1] is 2.51 µM (active); in [4], > 46 µM (inactive); in assay [5], > 46 µM (inactive); in assay [9] it was 0.251 µM (active); in assay [10], 0.316 µM (active); in [11], 0.141 µM (active). Further, the activity change, negative = inhibition in assay [2] was -7.72% (inactive); in assay [8] it was -10.7% (inactive). In addition, the activity, negative = inhibition in assay [3] is -21.5% (inactive). Moreover, the Potency result in assay [6], in assay [7] and in assay [12] was “inactive” throughout. The max response in [8] (setting [19]) turned out to be 20%; in [8] (setting [20]), 4.99%.

For `Clc1ccccc1-c1cncnc1NCCN1CCOCC1`, the Potency in [13] was > 11.4 µM (inactive); in assay [4], > 46 µM (inactive); in assay [5], > 46 µM (inactive); in assay [15], 3.16 µM (active). Moreover, the activity, negative = inhibition in assay [3] was 7.26% (inactive). In addition, the Potency entry in assay [6], in assay [14], in assay [9], in assay [11] and in [12] was “inactive” each time. In [8], the activity change, negative = inhibition is 1.35% (inactive). For the same compound, the figures for the max response in assay [8] (setting [19]) and in [8] (setting [20]) were 18.6% and 20.3%, respectively.

`COc1ccc(Oc2ncc3nc(-c4ccc(Cl)cc4)c(=O)n(C4CC4)c3n2)cc1`: the Potency is > 11.4 µM (inactive) in assay [13], > 9.22 µM (inactive) in [4] and > 46 µM (inactive) in [5]. For the same compound, the activity change, negative = inhibition in [16] was -19.7% (inactive); in assay [2], 2.73% (inactive); in assay [8], 4.67% (inactive). In [3], the activity, negative = inhibition was -1.97% (inactive). For the same compound, the Potency result in [6], in assay [9], in assay [11] and in [12] was “inactive” throughout. The results for the max response in assay [8] (setting [19]) and in assay [8] (setting [20]) were -1.25% and 5.63%, respectively.

Take `CS(=O)(=O)Nc1cccc(-c2nc(NC3CC3)c3ccccc3n2)c1`: the activity change, negative = inhibition in assay [16] was -17.2% (inactive); in assay [2] it was 0.73% (inactive); in assay [8], 3.51% (inactive). Moreover, the activity, negative = inhibition in assay [3] is 4.92% (inactive). Moreover, the Potency in assay [4] was > 46 µM (inactive); in assay [5], > 46 µM (inactive); in assay [9], 7.94 µM (active); in assay [10] it was 10 µM (active); in assay [11], 12.6 µM (active). In addition, the Potency entry in assay [6], in [14] and in assay [12] was “inactive” each time. Further, the max response is 19.9% in assay [8] (setting [19]) and 22.8% in assay [8] (setting [20]).

Take `COc1ccccc1-c1ccc2ncnc(NCCN3CCOCC3)c2c1`: the Potency was 15.8 µM (active) in assay [1]; > 46 µM (inactive) in assay [4]; > 46 µM (inactive) in [5]; 7.94 µM (active) in [17]; 14.1 µM (active) in assay [9]; 17.8 µM (active) in assay [10]. The activity change, negative = inhibition in [2] is 5.89% (inactive); in [8], -9.29% (inactive). Moreover, the activity, negative = inhibition in assay [3] is -7.65% (inactive). For the same compound, the Potency entry in assay [6], in assay [14], in assay [7] and in assay [12] was “inactive” throughout. Moreover, the max response in assay [8] (setting [19]) is -4.88%; in assay [8] (setting [20]), -15.2%.

As for `COc1ccccc1-c1ccc2ncnc(Nc3ccccc3)c2c1`, the Potency in [13] was > 11.4 µM (inactive); in assay [1], 2.51 µM (active); in assay [4], > 46 µM (inactive); in [5], > 46 µM (inactive); in assay [18], 5.01 µM (active); in [9] it was 15.8 µM (active). Moreover, the Potency in assay [10] was 15.8 µM (active). Also, the figures for the activity change, negative = inhibition in assay [2] and in [8] were 10.9% (inactive) and -15.1% (inactive), respectively. For the same compound, in assay [3], the activity, negative = inhibition was 9.56% (inactive). Besides, the Potency result in assay [6], in assay [7] and in [12] was “inactive” each time. The max response was -15.8% in [8] (setting [19]) and -29% in assay [8] (setting [20]).
